Source: PubChem BioAssay
The source made the active and inactive calls.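 Rule for the calls, unless noted: active = inhibition of the reporter signal at or above 50%; inactive = inhibition below 50%.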

What was measured:
[1] = inhibitors of TNFa-induced NFkB p65 translocation, primary screen, imaging, HUVEC, MLSMR starter and 10KST1 sets (AID 438;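 active = inhibition above 20% together with a positive visual image hit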;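 note: compound added about 3h40 before a 20 min TNFalpha stimulation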;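 for inhibition: signal is the nuclear over cytoplasmic p65 intensity ratio per well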); conditions: HUVEC TNFa-induced p65 nuclear translocation; cell count: measured here: nuclei count (cytotoxicity indicator), at 2.08 µM; inhibition: at 2 µM, stronger effect = higher value, 0% TNFa-plus-vehicle, 100% no-TNFa wells
[2] = reduction of polyQ htt aggregates in cells – imaging, exon1htt(103Q)mCFP cells, high-content imaging, primary screen (AID 483;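 active = visual image review flags a hit and inhibition of aggregation exceeds 20%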;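 note: compound exposure lasted 3 days before fixation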;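 for nuclei count: percent of the per-plate median nuclei count of sample wells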); conditions: exon1htt(103Q)mCFP cell line, aggregate imaging, at 2 µM; inhibition of aggregation: stronger effect = higher value; nuclei count: measured here: cell count, toxicity
[3] = endothelial E-selectin expression blockers – imaging, HUVEC, immunofluorescence, MLSMR starter and 10KST1 sets, primary screen (AID 487;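 active = visually confirmed hit in the image check and inhibition above 20%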;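 for inhibition: signal is fraction of cell area covered by stained E-selectin grains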;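 for nuclei count: 100% = median nuclei count of all wells on the same plate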); conditions: HUVEC TNFalpha-induced E-selectin immunofluorescence imaging, at 2 µM; inhibition: stronger effect = higher value; nuclei count: measured here: cell number, toxicity
[4] = target: Voltage-gated potassium channel subunit beta-2 (Rattus norvegicus) (UniProt P62483); test: inhibitors of rat Kvbeta2 reductase activity – biochemical, NADPH fluorescence, primary screen (AID 622;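 active = fluorescence slope higher than the sample average by over 3 SD, cut at about -0.22 in these data, passing the limit was not always enough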;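 note: slope of raw intensity against log time taken from 70 to 1610 s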); conditions: recombinant KvBeta, 4-cyanobenzaldehyde reduction, at 10 µM, stronger effect = higher value
[5] = target: Voltage-gated potassium channel subunit beta-2 (Rattus norvegicus) (UniProt P62483); test: enhancers of rat Kvbeta2 NADPH turnover – biochemical, NADPH fluorescence, primary screen (AID 623;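 active = NADPH fluorescence slope more negative than the mean of all samples by about 3 SD, 99.7% confidence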;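 note: fluorescence intensity change per second fitted from 20 to 320 s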); conditions: Recombinant KvBeta, NADPH fluorescence decrease slope, 10 min; at 10 µM; stronger effect = lower value
[6] = target: Alpha-2C adrenergic receptor (Homo sapiens) (UniProt P18825); test: compounds altering alpha2C-coupled GIRK flux – cell-based, HEK293 alpha2C/GIRK1/2, thallium flux, primary screen (AID 624;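 active = fluorescence slope after compound addition differing from the mean of all screened samples at 99.7% confidence, in either direction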;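 note: slope of fluorescence ratio to pre-addition baseline per second over 15 to 24 s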); conditions: thallium flux BTC fluorescence, at 10 µM, actives lie on both sides
[7] = blockers of RIG-like receptor reporter activation – cell-based, Sendai virus stimulus, luciferase, 10K MLSCN set, TLR/RLR signaling modifier project, primary screen (AID 602276;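 active = inhibition at or above 50% at 10 µM; inactive = inhibition below 50%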;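 note: firefly luciferase from ISG56 promoter only with Renilla not read in this screen; 0% = Sendai virus plus DMSO and 100% = medium plus DMSO without virus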); conditions: HEK293 RL24 IRF3 luciferase reporter, at 10 µM, stronger effect = higher value
[8] = TLR3 IRF3 reporter activation blockers – cell-based, poly I:C stimulus, luciferase, 10K MLSCN set, primary screen (AID 602277); conditions: HEK293-TLR3 RL24 IRF3 luciferase reporter, at 10 µM, stronger effect = higher value

Sequence of Voltage-gated potassium channel subunit beta-2 (Rattus norvegicus) (P62483 whole entry, looked up): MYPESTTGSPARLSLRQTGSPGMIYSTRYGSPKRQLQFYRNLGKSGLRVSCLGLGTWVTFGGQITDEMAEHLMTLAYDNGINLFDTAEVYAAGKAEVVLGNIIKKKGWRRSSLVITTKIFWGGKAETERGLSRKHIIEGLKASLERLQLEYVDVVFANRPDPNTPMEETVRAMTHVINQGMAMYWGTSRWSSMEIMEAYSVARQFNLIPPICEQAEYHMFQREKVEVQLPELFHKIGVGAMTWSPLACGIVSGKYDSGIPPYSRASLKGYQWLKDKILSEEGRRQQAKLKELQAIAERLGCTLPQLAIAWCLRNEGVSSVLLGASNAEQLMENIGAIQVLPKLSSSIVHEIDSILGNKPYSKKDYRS
Sequence of Alpha-2C adrenergic receptor (Homo sapiens) (P18825 whole entry, looked up): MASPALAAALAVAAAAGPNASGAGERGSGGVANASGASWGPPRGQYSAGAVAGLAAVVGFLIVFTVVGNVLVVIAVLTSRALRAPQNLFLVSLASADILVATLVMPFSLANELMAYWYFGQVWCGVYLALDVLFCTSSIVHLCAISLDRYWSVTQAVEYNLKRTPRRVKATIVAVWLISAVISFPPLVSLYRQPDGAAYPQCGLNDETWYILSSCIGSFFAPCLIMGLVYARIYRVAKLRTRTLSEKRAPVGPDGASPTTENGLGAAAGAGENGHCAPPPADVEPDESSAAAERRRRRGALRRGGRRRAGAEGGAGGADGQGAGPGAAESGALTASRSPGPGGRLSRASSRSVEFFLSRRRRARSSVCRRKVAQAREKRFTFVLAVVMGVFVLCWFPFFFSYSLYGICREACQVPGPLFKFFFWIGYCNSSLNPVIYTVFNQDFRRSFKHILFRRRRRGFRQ

SMILES | cell count [1] | inhibition [1] | inhibition of aggregation [2] | nuclei count [2] | inhibition [3] | nuclei count [3] | fluorescence slope [4] | NADPH fluorescence slope [5] | slope [6] | inhibition [7] | inhibition [8]
CN1CCN(C(=O)c2ccc(CS(=O)(=O)c3c(Cl)cccc3Cl)o2)CC1 | 652 | -0.5% (inactive) | 11.9% (inactive) | 96.9% | -24.1% (inactive) | 137% | -0.515 (inactive) | -2.9e-05 (inactive) | 0.00604 (inactive) | 16.8% (inactive) | 24.4% (inactive)
O=S(c1ccsc1)c1ccsc1 | 444 | 6.5% (inactive) | 1.4% (inactive) | 95.8% | 13% (inactive) | 99.8% | -0.497 (inactive) | -4.1e-05 (inactive) | 0.00527 (inactive) | 19.8% (inactive) | 26.3% (inactive)
Cc1cc(C)n2cc(CSc3nnnn3C)nc2n1 | 532 | -36.9% (inactive) | 9.5% (inactive) | 106% | 36.6% (inactive) | 65.8% | -0.256 (inactive) | -4.3e-06 (inactive) | 0.00505 (inactive) | 15.1% (inactive) | 19.7% (inactive)
CCS(=O)(=O)N1CCCC(C(=O)NCc2ccccc2Cl)C1 (stereo not drawn) | 257 | -1.9% (inactive) | -1.1% (inactive) | 107% | -15.6% (inactive) | 112% | -0.608 (inactive) | -1.9e-05 (inactive) | 0.00474 (inactive) | 3.16% (inactive) | -6.49% (inactive)
CC1=C(C(=O)OC2CCCC2)C(c2ccc(C)o2)C2=C(CC(c3cccs3)CC2=O)N1 (stereo not drawn) | 346 | 3.5% (inactive) | -7.2% (inactive) | 81.1% | -10.5% (inactive) | 99% | -0.459 (inactive) | -5.5e-05 (inactive) | 0.00301 (inactive) | -5.28% (inactive) | 16.8% (inactive)
O=C(Nc1ccc2c(c1)OCO2)c1cc2ncc(Br)cn2n1 | 588 | 6.6% (inactive) | -4.4% (inactive) | 107% | -73.8% (inactive) | 104% | -0.624 (inactive) | 1.6e-05 (inactive) | 0.00236 (inactive) | 5.44% (inactive) | 11.5% (inactive)
c1ccn2c(SCc3ccc4c(c3)OCCO4)nnc2c1 | 793 | -10.5% (inactive) | 11.4% (inactive) | 88.9% | -56.4% (inactive) | 117% | -0.583 (inactive) | 5.1e-06 (inactive) | 0.00773 (inactive) | -29.2% (inactive) | -95% (inactive)
CC(C)[C@H](NC(=O)NC1CCCC1)C(=O)O | 252 | 2.5% (inactive) | 7.6% (inactive) | 87.5% | 3.3% (inactive) | 91.7% | -0.462 (inactive) | 2e-05 (inactive) | 0.0056 (inactive) | 5.42% (inactive) | 16.1% (inactive)
Cc1cc(NC(=O)CCOc2ccccc2)no1 | 403 | -11.8% (inactive) | -20.8% (inactive) | 113% | 35.5% (inactive) | 64.3% | -0.455 (inactive) | -5e-05 (inactive) | 0.00305 (inactive) | 6.04% (inactive) | 23.9% (inactive)
Cc1ccc(N2CCN(C(=S)c3ccc(N(C)C)cc3)CC2)cc1 | 411 | -38.4% (inactive) | -2.2% (inactive) | 85.8% | -90.7% (inactive) | 98.3% | -0.595 (inactive) | -2.7e-05 (inactive) | 0.00418 (inactive) | -12.6% (inactive) | -63.7% (inactive)
O=C(Nc1ccccc1C(=O)N1CCN(c2ccccc2)CC1)c1ccco1 | 300 | -5.1% (inactive) | 6.3% (inactive) | 98.2% | -73.2% (inactive) | 111% | -0.605 (inactive) | -2.1e-05 (inactive) | 0.00253 (inactive) | 0.26% (inactive) | -6.86% (inactive)
O=C(CSc1nnc2ccccn12)c1ccccc1 | 535 | 7.7% (inactive) | 2.2% (inactive) | 105% | 23.4% (inactive) | 70.9% | -0.46 (inactive) | 4e-05 (inactive) | 0.00782 (inactive) | -34.1% (inactive) | -86.4% (inactive)
O=C1c2ccccc2C(Nc2cccnc2)N1Cc1ccccc1Cl (stereo not drawn) | 674 | -14.6% (inactive) | -13.6% (inactive) | 105% | -37.8% (inactive) | 109% | -0.422 (inactive) | -4.2e-05 (inactive) | 0.00424 (inactive) | 3.6% (inactive) | 18.3% (inactive)
Cc1ccc(C(=O)CC2(O)C(=O)N(C)c3ccc(Br)cc32)c(C)c1 (stereo not drawn) | 614 | -5% (inactive) | -6.2% (inactive) | 107% | -23.2% (inactive) | 123% | -0.457 (inactive) | -5.1e-05 (inactive) | 0.0058 (inactive) | 15.6% (inactive) | 31.5% (inactive)
Cn1c(SCc2nc3ccccc3c(=O)[nH]2)nnc1-c1ccco1 | 748 | 0% (inactive) | 11.8% (inactive) | 104% | -141% (inactive) | 131% | -0.496 (inactive) | -6.5e-06 (inactive) | 0.00622 (inactive) | -0.0213% (inactive) | 25.9% (inactive)
CC12CN3CC(C)(CN(C1)C3c1ccc(Cl)cc1Cl)C2=O (stereo not drawn) | 849 | -4.6% (inactive) | -26.4% (inactive) | 123% | -21.6% (inactive) | 121% | -0.557 (inactive) | -1.9e-05 (inactive) | 0.00699 (inactive) | 1.89% (inactive) | 28.2% (inactive)
COc1ccc2nc(NC(=O)c3ccoc3C)sc2c1 | 362 | 1.4% (inactive) | -11.6% (inactive) | 106% | -75.7% (inactive) | 118% | -0.38 (inactive) | -2.2e-05 (inactive) | 0.00322 (inactive) | -30.4% (inactive) | -105% (inactive)
O=C(NCCN1C(=O)C2C3C=CC(C3)C2C1=O)N1CCCCC1 (stereo not drawn) | 584 | -7.6% (inactive) | 0.9% (inactive) | 104% | 3.5% (inactive) | 99.5% | -0.604 (inactive) | -3.7e-05 (inactive) | 0.00723 (inactive) | -6.07% (inactive) | 20.6% (inactive)
Nc1nnnn1/N=C/c1ccccc1OCc1ccccc1 | 474 | 4.5% (inactive) | -2.8% (inactive) | 101% | -283% (inactive) | 138% | -0.496 (inactive) | -4.4e-05 (inactive) | 0.00612 (inactive) | 7.71% (inactive) | 0.143% (inactive)
CC1CCc2nn(CC(=O)N3CCN(C(=O)c4ccco4)CC3)cc2C1 (stereo not drawn) | 758 | -8.5% (inactive) | -12% (inactive) | 112% | -41% (inactive) | 107% | -0.585 (inactive) | -5.6e-05 (inactive) | 0.0063 (inactive) | 6.35% (inactive) | 25.7% (inactive)
O=C(CN(C(=O)CCNC(=O)c1ccco1)c1ccccc1)NC1CCCC1 | 311 | -7.8% (inactive) | 27.1% (inactive) | 93.4% | -61.7% (inactive) | 113% | -0.542 (inactive) | 2.6e-05 (inactive) | 0.00484 (inactive) | -10.7% (inactive) | -6.31% (inactive)
CCN1C(=O)c2cccc3c(NC(=O)c4ccc5c(c4)OCCO5)ccc1c23 | 563 | 0.5% (inactive) | 4.6% (inactive) | 87.1% | 18% (inactive) | 90.9% | -0.48 (inactive) | -5.7e-06 (inactive) | -0.00194 (inactive) | 7.48% (inactive) | 17% (inactive)
CC(=O)Nc1cccc(NC(=O)c2oc3ccccc3c2C)c1 | 343 | -0.2% (inactive) | 0.5% (inactive) | 98.8% | -9.3% (inactive) | 112% | -0.521 (inactive) | 1.6e-05 (inactive) | 0.00572 (inactive) | -37.4% (inactive) | -104% (inactive)
CC(C)c1nnc(NC(=O)CCC(=O)NCc2ccc3c(c2)OCO3)s1 | 571 | 11.2% (inactive) | -5.1% (inactive) | 95.8% | 21.4% (inactive) | 97.3% | -0.404 (inactive) | -4.6e-05 (inactive) | 0.00581 (inactive) | 14.1% (inactive) | 13.8% (inactive)
CN1CCN(C(c2cccc(C(F)(F)F)c2)c2nnnn2C(C)(C)C)CC1 (stereo not drawn) | 337 | -6% (inactive) | 32.7% (inactive) | 73.7% | -68.4% (inactive) | 94.8% | -0.591 (inactive) | -2.7e-05 (inactive) | 0.00442 (inactive) | 19.1% (inactive) | 22.7% (inactive)
CC(NC(=O)c1cn(C)c2ccc(S(=O)(=O)N3CCCC3)cc2c1=O)c1ccc2c(c1)OCCO2 (stereo not drawn) | 766 | 0% (inactive) | 5.6% (inactive) | 98.3% | 3.8% (inactive) | 103% | -0.483 (inactive) | -0.000101 (inactive) | 0.00703 (inactive) | -4.57% (inactive) | 17% (inactive)
Cc1cccc(-c2nnc(SCC#N)n2-c2cccc(Cl)c2)c1 | 651 | 10.2% (inactive) | 0.4% (inactive) | 118% | 66.1% (inactive) | 109% | -0.441 (inactive) | -2.1e-05 (inactive) | 0.00584 (inactive) | 10.9% (inactive) | 21.3% (inactive)
O=C(Nc1ccc2c(c1)OCO2)c1ccc(CN2CCOCC2)cc1 | 361 | -5.1% (inactive) | -32% (inactive) | 110% | -117% (inactive) | 122% | -0.491 (inactive) | -3.3e-05 (inactive) | 0.00498 (inactive) | -25.7% (inactive) | -76.1% (inactive)
